Test results: PubChem BioAssay (Tox21)
Results filed as inconclusive are left out. A number with no mark means an inactive call. The call rests on the fitted dose curve; in most records, active means well fitted activation curve with a large enough effect in the repeat runs; inconclusive means weak or mixed curves, or effect the other way; inactive means no such curve, though single readings can be large or run the other way.

Test: qHTS assay to identify small molecule agonists of the estrogen related receptor signaling pathway with the pleiotropic PPARgamma coactivator (PGC) from Tox21 10K library (AID 1224842); further: nearly all actives have a fitted effect of over 15% in size
Settings: PGC/ERR reporter cell line, luciferase ONE-Glo, 18 h; series mostly up to 92.4 µM; activation: at the top concentration
How it was run: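 Luminescence from One-Glo (30 min, room temperature) measured after PGC/ERR cells had 18 h at 37 C with pinned compound (23 nL in DMSO). Cells had been seeded at 2,000 per well and pre-incubated 6 h.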
On the % scale 0 is the no-effect control and ±100 the full control effect.

| Structure (SMILES) | activation |
| --- | --- |
| CC(=O)Nc1ccc(C)cc1 | 1.69% |
| CCC1COC(=O)O1 (stereo not drawn) | 3.9% |
| C[CH2][Ge]([Cl])([CH2]C)[CH2]C | 0.341% |
| Cc1cccc(Nc2ccncc2S(=O)(=O)NC(=O)NC(C)C)c1 | 5.12% [at 42.5 µM] |
| Oc1ccccc1Cc1ccccc1O | 0.113% |
| CCCCCN(CCCOC)C(=O)C(CCC(=O)O)NC(=O)c1ccc(Cl)c(Cl)c1 (stereo not drawn) | -0.313% [at 42.5 µM] |
| NS(=O)(=O)c1ccccc1OC(F)(F)F | 2.19% |
| CC(=O)OCCCc1ccccc1 | 1.12% |
| CN[C@@H]1[C@@H](O)[C@@H](O[C@@H]2[C@H](O)[C@H](O[C@H]3OC(CN)=CC[C@H]3N)[C@@H](N)C[C@H]2N)OCC1(C)O (stereo partly drawn) | -0.0431% [at 42.5 µM] |
| CCC(C)(C)C1CCC(=O)CC1 | 4.43% |
| Cc1ccccc1C | 3.21% |
| NC(=O)NNC(N)=O | 4.19% |
| CCCCCCCCCCCCCCCC(=O)NCCO | -0.759% [at 42.5 µM] |
| O=C(O)c1ccc(OCCN2CCCCC2)cc1 | 2.52% [at 42.5 µM] |
| C=CCOc1c(Br)cc(Br)cc1Br | 0.361% |
| O=CN1CCOCC1 | 0.592% |
| CCCCCCCCOC(C)=O | -0.0132% |
| CC(C)COC(=O)COc1ccc(Cl)cc1Cl | 2.87% |
| CCCCC(C)C(=O)O (stereo not drawn) | 3.61% |

| Structure (SMILES) | activation |
| --- | --- |
| CCCCCCCCCCCCCCCCI | -1.58% [at 19 µM] |
| COc1ccc(NS(=O)(=O)c2ccc(N)cc2)nn1 | 0.927% [at 42.5 µM] |
| O=c1[nH]c(=O)c2ccccc2o1 | 0.329% [at 42.5 µM] |
| CNCc1ccccc1 | -1.13% [at 42.5 µM] |
| O=C(COCCOCCOCC(=O)Nc1c(I)cc(I)c(C(=O)O)c1I)Nc1c(I)cc(I)c(C(=O)O)c1I | -4.61% [at 42.5 µM] |
| CCCCCCCCCCC | -5.02% |
| C=CCOc1c(Br)cc(C(C)(C)c2cc(Br)c(OCC=C)c(Br)c2)cc1Br | -8.8% [at 42.5 µM] |
| O=C(O)/C=C/c1ccccc1 | 2.91% |
| C[C@H](CCC(=O)NCC(=O)O)[C@H]1CC[C@H]2[C@@H]3[C@H](O)C[C@@H]4C[C@H](O)CC[C@]4(C)[C@H]3C[C@H](O)[C@]12C | -4.1% |
| CCCOC(=O)CCCCC(=O)OCCC | 0.332% |
| CN(C)CCOCCN(C)CCO | -2.63% |
| CC(C)SCc1ccco1 | -3.78% [at 42.5 µM] |
| CCNC(=O)NCCCOc1cccc(CN2CCCCC2)c1 | -1.19% [at 42.5 µM] |
| COc1cc(C=O)ccc1OC(=O)C(C)C | -6.43% |
| O=C(Oc1ccccc1C(=O)O)c1ccccc1O | -0.422% [at 42.5 µM] |
| CCCCCCCCCCCCCCCCCCN(C)C | -0.598% [at 42.5 µM] |
| O=C(O)CCNC(=O)c1ccccc1 | 0.154% [at 42.5 µM] |
| CC(=O)Nc1ncc([N+](=O)[O-])s1 | 5.52% [at 42.5 µM] |
| COc1cccc2sc(N)nc12 | 3.51% |
